In all, about 33,000 sequences were measured (“normalized occupancy”: median about 0.075, highest 2% from about 0.095 on). This excerpt belongs to a sample that is enriched for the highest values.

In the assay the target is MaxL homodimer (Homo sapiens, UniProt P61244 1-160). The experiment in a line: universal protein-binding microarray (PBM); PBS-based mixture, 10 nM His-tagged protein dimer, 2% milk, 200 ng/uL BSA, 50 ng/uL salmon testes DNA, 0.02% TX-100; detection with Alexa 488 anti-His antibody;; high values mean tight binding. The conditions noted are these: protein: recombinant; tags: C-terminal His-tag (pET21a); chain copies: 2; dsDNA, one strand shown. The essentials: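 Arrays of the 'all 10-mer' universal design (Agilent 4 x 44 K) were exposed to 10 nM His-tagged protein dimer, stained with 10 ng/μL fluorophore-conjugated anti-His antibody and read on a GenePix 4400A to give a fluorescence intensity for each 8-mer. Binding occupancy is each intensity divided by the highest-ranked intensity.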
Chain of MaxL homodimer (P61244 whole entry): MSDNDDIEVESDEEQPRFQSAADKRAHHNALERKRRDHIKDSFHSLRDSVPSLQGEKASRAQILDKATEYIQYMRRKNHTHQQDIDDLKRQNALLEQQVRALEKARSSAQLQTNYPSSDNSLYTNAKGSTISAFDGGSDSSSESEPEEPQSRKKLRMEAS
On to AAGTGACC, for which the binding signal turned out to be 0.0751 normalized occupancy.
With AGGTGGAC, the binding signal turned out to be 0.0775 normalized occupancy.
To AATAACAA belongs 0.0746 normalized occupancy.
To ACGAACAG belongs 0.0753 normalized occupancy; to GGTCAGGA, 0.0732 normalized occupancy.
To CTATGCCA belongs 0.0777 normalized occupancy; to TCGTGGAA, 0.0835 normalized occupancy; to ACTCATGA, 0.0903 normalized occupancy.
On to CCCATGTA, for which the binding signal was 0.0872 normalized occupancy.
Take CTCATGCC: the binding signal worked out at 0.0954 normalized occupancy.
With CACTTTTA the figure was 0.0728 normalized occupancy.
To ATAGCGTG belongs 0.104 normalized occupancy; to CATGAGTC, 0.091 normalized occupancy.
To GCACGAGA belongs 0.098 normalized occupancy; to CTGTGGAC, 0.0726 normalized occupancy.
Consider AAACCATA, for which the binding signal came to 0.0792 normalized occupancy.
To ACGCCTGG belongs 0.0735 normalized occupancy; to ATGAGAGC, 0.078 normalized occupancy; to GTAATAAA, 0.076 normalized occupancy.
To GCACGCGC belongs 0.15 normalized occupancy.
Take TCGTGAGA: the binding signal came to 0.0809 normalized occupancy.
With AGCGCCTA the figure was 0.0724 normalized occupancy; with AAGCAGTA, 0.0725 normalized occupancy.
With CGACGTGA the figure was 0.0883 normalized occupancy; with CGCCACGC, 0.0953 normalized occupancy.
With ATACACGG the figure was 0.0846 normalized occupancy; with AGGCATGG, 0.0974 normalized occupancy; with AGTAAAAA, 0.0773 normalized occupancy.
On to CTCCCGAA, for which the binding signal amounted to 0.0776 normalized occupancy.
With CGAGCAGA the figure was 0.0731 normalized occupancy.
As for CTCATGAC, the binding signal amounted to 0.0906 normalized occupancy.
With CAGGTGGA the figure was 0.0861 normalized occupancy; with AGGCATCC, 0.0757 normalized occupancy; with ACTGTTTC, 0.0744 normalized occupancy.
With CCGAATGA the figure was 0.0745 normalized occupancy.
AACATGCA: the binding signal worked out at 0.0927 normalized occupancy.
Take AGCTCCAT: the binding signal turned out to be 0.0804 normalized occupancy.
To CCTGCTAC belongs 0.0758 normalized occupancy; to ATGCTTTC, 0.0842 normalized occupancy; to ATGTGAAT, 0.0967 normalized occupancy.
With CACCACGG the figure was 0.0774 normalized occupancy.
To CCCATCTA belongs 0.0745 normalized occupancy.
For CGTGGTAA, the binding signal came to 0.096 normalized occupancy.
To ACATGACG belongs 0.0854 normalized occupancy; to GATTTAGA, 0.0724 normalized occupancy.
As for TAGTGGCA, the binding signal came out at 0.0787 normalized occupancy.
To AAAGTGGT belongs 0.0721 normalized occupancy; to ATCATGGC, 0.0863 normalized occupancy; to AGCGTGTA, 0.0952 normalized occupancy.
With AATGCGTA the figure was 0.0846 normalized occupancy.
With GTACAAGA, the binding signal is 0.0806 normalized occupancy.
With AATTAGTG the figure was 0.0813 normalized occupancy.
To CCACACGC belongs 0.0953 normalized occupancy.
As to AAGCTACG, the binding signal worked out at 0.0726 normalized occupancy.
With CCTACAGG the figure was 0.0722 normalized occupancy.
With GATGTACA the figure was 0.0827 normalized occupancy.
With CACATGTG the figure was 0.216 normalized occupancy; with AGTAGGAT, 0.076 normalized occupancy; with ACAGATCT, 0.0745 normalized occupancy.
With AACAGCGA, the binding signal was determined as 0.0748 normalized occupancy.
With CAGCGTGA the figure was 0.104 normalized occupancy; with AACGTGCC, 0.096 normalized occupancy; with CACCCACG, 0.0964 normalized occupancy.
Take AGACGTTC: the binding signal stood at 0.0744 normalized occupancy.
To GGCATACA belongs 0.0776 normalized occupancy; to AGTTTTAT, 0.0775 normalized occupancy.
To CCACGTGC belongs 0.814 normalized occupancy; to ACCGCATA, 0.0828 normalized occupancy; to CAACCCAC, 0.082 normalized occupancy.
With ACCATGCG, the binding signal was found to be 0.136 normalized occupancy.
To AGTTGCAT belongs 0.0779 normalized occupancy; to CTTATTAC, 0.0796 normalized occupancy.
With AAGTGATT the figure was 0.0761 normalized occupancy.
As to AATCGAAA, the binding signal worked out at 0.0785 normalized occupancy.
Regarding ACGTAGGC, the binding signal came to 0.0765 normalized occupancy.
Take CTGAATAC: the binding signal came to 0.0791 normalized occupancy.
To ATCGTGGC belongs 0.086 normalized occupancy.
With AACACGCT the figure was 0.0974 normalized occupancy; with AGGCACAT, 0.098 normalized occupancy.
To AACATATG belongs 0.1 normalized occupancy; to AACACATT, 0.0903 normalized occupancy.
On to CATAGGCG, for which the binding signal was 0.0751 normalized occupancy.
Take GTCATGGA: the binding signal is 0.0831 normalized occupancy.
To ACCTAAAT belongs 0.073 normalized occupancy; to AAAACGAT, 0.0742 normalized occupancy.
As for AGCATGTC, the binding signal turned out to be 0.1 normalized occupancy.
To AATCTTCA belongs 0.072 normalized occupancy.
To CCGTGTTA belongs 0.0848 normalized occupancy; to GAGTCTGA, 0.0726 normalized occupancy.
Consider CGAATGCA, for which the binding signal amounted to 0.0799 normalized occupancy.
To CCGTGACA belongs 0.0807 normalized occupancy.
Consider TACATGCA, for which the binding signal amounted to 0.0895 normalized occupancy.
On to ACATGGGT, for which the binding signal was determined as 0.1 normalized occupancy.
For the sequence AAGCATTC, the binding signal was determined as 0.0773 normalized occupancy.
For the sequence ACGTGCTC, the binding signal worked out at 0.108 normalized occupancy.
Consider GTGTGTCA, for which the binding signal amounted to 0.0887 normalized occupancy.
To ACGTGCAT belongs 0.104 normalized occupancy; to CATCTCTA, 0.0817 normalized occupancy.
With CACGAGGA the figure was 0.137 normalized occupancy.
